PLAP act = activators of human placental alkaline phosphatase. P05187. purified PLAP enzyme, luminescent substrate read-out; stronger effect = higher value. activation fold at 20 µM. hit rate 1.2% among 96,000; in the data active = activation fold above about 2
Target sequence (P05187 whole entry, looked up): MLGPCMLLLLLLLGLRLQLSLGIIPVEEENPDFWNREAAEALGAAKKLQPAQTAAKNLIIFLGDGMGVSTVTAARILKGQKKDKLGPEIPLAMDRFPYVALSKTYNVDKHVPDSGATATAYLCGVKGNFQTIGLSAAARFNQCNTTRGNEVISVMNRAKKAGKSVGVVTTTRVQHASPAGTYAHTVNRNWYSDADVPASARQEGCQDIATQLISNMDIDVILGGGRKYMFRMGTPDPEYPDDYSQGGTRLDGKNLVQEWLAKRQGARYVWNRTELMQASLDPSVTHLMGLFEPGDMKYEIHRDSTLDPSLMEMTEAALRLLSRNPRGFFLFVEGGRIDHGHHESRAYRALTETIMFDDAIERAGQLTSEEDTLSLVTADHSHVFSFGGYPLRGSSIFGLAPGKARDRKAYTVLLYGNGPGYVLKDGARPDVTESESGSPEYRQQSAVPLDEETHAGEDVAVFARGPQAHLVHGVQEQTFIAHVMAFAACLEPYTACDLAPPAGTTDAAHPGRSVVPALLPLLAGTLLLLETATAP
CYP2C9 inhib = blocks human cytochrome P450 2C9; CYP2C9 Supersomes, luciferin-H conversion, luminescence; AID 777; hit rate 20% among 96,000; inhibition, % at 5 µM; P11712;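 active = blocking of liver enzyme CYP2C9 beyond about 50% at 5 µM, limit read from the data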
CYP2C19 act = activators of human cytochrome P450 2C19. recombinant CYP2C19, luciferin-H EGE luminescence; stronger effect = higher value; 0 = fully inhibited enzyme, 1 = untreated enzyme. activation factor at 5 µM. 96,000 tested, under 10 active;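 active = activation factor of at least 2 at 5 µM in the primary screen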;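 also: 0 = wells with 2.5 mM tranylcypromine and 1 = vehicle-only wells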
CYP2C9 activ = CYP2C9 (human) activation. AID 1024. recombinant CYP2C9, luciferin-H conversion, luminescence; stronger effect = higher value; factor 1 = untreated enzyme, 0 = blocked. activation factor at 5 µM. P11712. hit rate 1.4% among 96,000;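 active = activation factor of 2 or more for CYP2C9 at a 5 µM dose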;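 also: 0 = sulfaphenazole-blocked wells and 1 = vehicle-only wells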
CYP2C19 inh = human CYP2C19 inhibition; CYP2C19 Supersomes, luciferin-H EGE luminescence, 30 min; inhibition, % at 5 µM; hit rate 21% among 96,000; P33261;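 active = CYP2C19 inhibition above a set limit at 5 µM in the primary screen, cut at about 50% in these data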;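 also: plate controls were negative control wells for no effect and 2.5 mM tranylcypromine positive control for full effect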
An asterisk follows results filed as active. An excerpt weighted towards active compounds, which were near 31% of everything screened.

SMILES | PLAP act | CYP2C9 inhib | CYP2C19 act | CYP2C9 activ | CYP2C19 inh
COc1cc2[nH]c(=O)n(Cc3ccc(C(=O)NCC4CCCO4)cc3)c(=O)c2cc1OC (stereo not given) | 1 | 18 | 0.9 | 0.8 | 5
CCOC(=O)CSc1ncc(-c2ccccc2)nn1 | 0.9 | 46 | 0.3 | 0.5 | 70*
Cn1c(=O)c2cc(S(=O)(=O)Nc3cccc(F)c3)ccc2n(C)c1=O | 1.2 | 83* | 0.2 | 0.2 | 76*
O=C(c1ccc(Br)o1)N(Cc1ccccc1)c1ccccn1 | 0.9 | 22 | 0.3 | 0.8 | 72*
O=c1cc(-c2ccncc2)oc2ccccc12 | 0.9 | 36 | 0.1 | 0.6 | 86*
CC1CCCCC12NC(=O)N(CC(=O)NC(=O)NCc1ccco1)C2=O (stereo not given) | 1.4 | 11 | 1.2 | 0.9 | -15
COc1c2ccc(C(=O)NCCCCc3ccccc3)cc2nn1C | 1 | 4 | 0.9 | 1 | 11
Cc1onc(-c2ccccc2Cl)c1C(=O)Nc1ccc(S(=O)(=O)NCC2CCCO2)cc1 (stereo not given) | 1.1 | 67* | 0.7 | 0.3 | 29
CCOC(=O)C(NC(=O)Nc1ccccc1)(OCC)C(F)(F)F (stereo not given) | 0.8 | 20 | 0.5 | 0.8 | 50*
CC1=C(C(=O)Nc2ccccc2)C(c2ccco2)C(C#N)=C(SCc2ccccc2)N1 (stereo not given) | 1.4 | 96* | 0 | 0 | 97*
Cc1ccc(NCc2nnc(SCC(=O)OC3CCCCC3)o2)c(C)c1 | 0.9 | 36 | 0.6 | 0.6 | 37
CC(=O)Nc1ccccc1-c1nc2ccccc2nc1OCC(=O)c1ccc(Br)cc1 | 1.2 | 58* | 0.9 | 0.4 | 10
Cc1cc(C)cc(OCC(=O)Nc2cccc(-c3nnc(-c4ccco4)o3)c2)c1 | 1.1 | 80* | 0.3 | 0.2 | 67*
Cc1ccc(NC(=O)c2cc(-c3cccc(O)c3)on2)cc1C | 0.8 | -188 | 0.8 | 2.9* | 20
COc1cccc(OCC(O)CN2CCOCC2)c1 (stereo not given) | 1.1 | -13 | 1.1 | 1.1 | -11
O=C(c1cccc(C(F)(F)F)c1)N1CCN(c2cc(=O)[nH]nc2-c2ccccc2)CC1 | 1.2 | 11 | 1.1 | 0.9 | -7
COc1cc(-c2nnc(SCC(=O)Nc3ccc4c(c3)OCCO4)o2)cc(OC)c1OC | 1.5 | 75* | 0.8 | 0.2 | 21
CCN(CC)C(=O)CSc1nnc(-c2ccco2)n1Cc1ccco1 | 1.1 | 18 | 0.9 | 0.8 | 8
CCc1cc2c(=O)n(Cc3ccco3)c(SCC(=O)N3CCCc4ccccc43)nc2s1 | 1.5 | 87* | 0.7 | 0.1 | 34
CC(C)C(c1nnnn1Cc1ccccc1)N1CCN(Cc2ccc3c(c2)OCO3)CC1 (stereo not given) | 1.6 | 68* | 0.1 | 0.3 | 92*
CCOC(=O)C1=C(C)NC(=O)NC1c1ccc(N(C)C)cc1 (stereo not given) | 1.1 | -11 | 1 | 1.1 | -4
CC(C)Oc1cc(NC(=O)CSCC(=O)Nc2cccc(C(F)(F)F)c2)c(Cl)cc1Cl | 0.8 | 23 | 0.9 | 0.8 | 10
CCOC(=O)NC(NC(=S)Nc1ccccc1[N+](=O)[O-])C(Cl)(Cl)Cl (stereo not given) | 0.9 | 93* | 0 | 0.1 | 98*
O=C(c1ccc(F)cc1)N1CCN(c2ncccn2)CC1 | 0.8 | 3 | 0.5 | 1 | 53*
Nc1nonc1C(=O)NCCNCc1cc(Br)ccc1OCc1ccc(F)cc1 | 1 | 25 | 0.7 | 0.8 | 35
SMILES | PLAP act | CYP2C9 inhib | CYP2C19 act | CYP2C9 activ | CYP2C19 inh
COc1ccc(-n2nnnc2SCC#CCO)cc1 | 0.9 | 45 | 0.1 | 0.6 | 90*
CN(Cc1cccs1)C(=O)CSc1nnnn1C | 1.1 | -12 | 0.7 | 1.1 | 28
CC1(C)CC(NC(=O)C23CCC(C)(C(=O)C2)C3(C)C)CC(C)(C)N1 (stereo not given) | 1 | 60* | 1 | 0.4 | -1
COc1cccc(N2CCN(Cc3cccnc3)CC2)c1 | 1.1 | -13 | 0.3 | 1.1 | 67*
Cc1ccc(C2C(C#N)=C(N)Oc3n[nH]c(-c4ccccc4)c32)o1 (stereo not given) | 1.3 | 26 | 0.7 | 0.7 | 31
CCOC(=O)c1c(-c2ccc(C)o2)csc1NC(=O)CN(C)CC(=O)Nc1ccc(C)cc1 | 2.2* | 96* | 0.3 | 0 | 69*
Cc1ccc(-c2nnc(C)c(N3CCOCC3)n2)cc1 | 1.1 | 1 | 0.9 | 1 | 12
O=[N+]([O-])c1ccccc1C1Nc2cccc3cccc(c23)N1 | 1.2 | 70* | 0 | 0.3 | 99*
C(=N\n1cnnc1)/c1cn(Cc2ccccc2)c2ccccc12 | 0.9 | 66* | 0.2 | 0.3 | 85*
O=C1CCCC(O)=C1C1C2=C(CCCC2=O)Oc2ccccc21 (stereo not given) | 1.1 | 20 | 0.9 | 0.8 | 9
CCNc1nc2c(c(=O)n(Cc3ccccc3)c(=O)n2C)n1Cc1ccccc1 | 1.6 | 90* | 0.2 | 0.1 | 84*
CC(C)(Cl)C1Cc2cc3ccc(=O)oc3cc2O1 (stereo not given) | 0.9 | -1 | 1 | 1 | -2
CCOC(=O)Cc1csc(NC(=O)CSc2nnc(C)n2C)n1 | 1.1 | 0 | 1 | 1 | -5
CCN(CC)S(=O)(=O)c1cc(C(=O)Nc2ccncc2)ccc1Cl | 1 | 100* | 0 | 0 | 100*
COc1ccc(-c2cc(C(=O)Nc3c(C)nn(Cc4ccccc4)c3C)no2)cc1 | 0.8 | 13 | 0.7 | 0.9 | 26
O=C(N/N=C/c1ccco1)c1cc(-c2ccc3ccccc3c2)n[nH]1 | 2.7* | 30 | 0.7 | 0.7 | 29
CNc1nc(OCCNC(=O)Nc2ccccc2)nc(N2CCOCC2)n1 | 1 | 65* | 0.7 | 0.3 | 34
C=C(C)COc1ccc(-c2nc(N)ncc2Oc2ccc(OC)cc2)c(O)c1 | 0.9 | 22 | 0.8 | 0.8 | 19
COc1ccc(S(=O)(=O)N(C)c2ccc(OCC(=O)Nc3cc(C)on3)cc2)cc1 | 0.8 | 40 | 0.6 | 0.6 | 44
N#CC1=C(N)Oc2c(ccc3ccccc23)C1c1cccs1 (stereo not given) | 1.1 | 54* | 0.5 | 0.5 | 46
CCOC(=O)c1sc(NC(=O)CSc2nc(C)cc(C)c2C#N)c(C#N)c1C | 1.1 | 12 | 1.1 | 0.9 | -11
Cc1cc(NC(=O)CCN2C(=O)c3ccccc3C2=O)no1 | 1.1 | -1 | 1 | 1 | 4
Cc1c(Br)c([N+](=O)[O-])nn1C(C)C(=O)N1CCCc2ccccc21 (stereo not given) | 1.1 | 41 | 0.4 | 0.6 | 58*
CSc1nnnn1CCn1nnnc1SC | 1 | 10 | 1.2 | 0.9 | -16
CCN(CC)c1ccc(C2=NNC(=O)CC2C)cc1[N+](=O)[O-] (stereo not given) | 0.8 | 52* | 0.5 | 0.5 | 50
CCc1nnc(NC(=O)Cc2ccc(OCc3c(C)noc3C)cc2)s1 | 1 | 30 | 1 | 0.7 | 0
CC(C)OP(C)(=O)CN1CCN(CP(C)(=O)OC(C)C)CC1 (stereo not given) | 1.1 | 8 | 1 | 0.9 | -1

Screening results (PubChem)
